Unmarked numbers belong to inactive results. Results filed as inconclusive are left out. A call without a number means that no potency is given here. Activity calls are given as the source filed them. Unless noted, calls follow the shape of the dose curve; as a rule, active = well fitted curve in the direction sought with a large enough effect in the repeat runs; inconclusive = weak or mixed curves; inactive = no such curve, though single readings can be large; an effect the other way counts as inactive or inconclusive.
Columns and labels:
[1] = qHTS assay to identify small molecule agonists of the TGF-beta/Smad signaling pathway (AID 1346859; active = well fitted activation curve with a large enough effect in the signal ratio in the repeat runs, not every such curve was filed as active; the % refers to the signal ratio; also: series mostly up to about 77 µM)
Method in brief: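 SBE-bla HEK293T cells plated overnight, then compound exposure for 5 h at 37 C. Beta-lactamase reporter read with LiveBLAzer B/G FRET substrate after 2 h at room temperature, fluorescence at 405 nm excitation, 460/530 nm emission.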

[2] = target: Thyrotropin-releasing hormone receptor (Homo sapiens) (UniProt P34981); test: qHTS assay to identify small molecule antagonists of the thyrotropin-releasing hormone receptor (TRHR) signaling pathway (AID 1346877; active = well fitted inhibition curve with a large enough effect in the repeat runs, not every such curve was filed as active; also: series mostly up to about 51 µM)
Sequence of Thyrotropin-releasing hormone receptor (Homo sapiens) (P34981 whole entry, looked up): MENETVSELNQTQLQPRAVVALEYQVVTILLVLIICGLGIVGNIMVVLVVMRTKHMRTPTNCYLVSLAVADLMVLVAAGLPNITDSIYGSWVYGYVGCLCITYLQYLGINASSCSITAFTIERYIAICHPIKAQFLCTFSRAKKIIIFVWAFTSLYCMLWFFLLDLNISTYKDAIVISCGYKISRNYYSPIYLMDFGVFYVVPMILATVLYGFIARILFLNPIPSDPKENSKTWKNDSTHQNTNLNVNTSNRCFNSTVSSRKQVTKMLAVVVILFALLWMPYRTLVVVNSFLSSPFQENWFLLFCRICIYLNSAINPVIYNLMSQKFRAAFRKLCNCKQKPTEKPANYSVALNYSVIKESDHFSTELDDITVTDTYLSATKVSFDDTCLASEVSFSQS
Method in brief: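 Intracellular calcium fluorescence, read kinetically every second over 3 min, reports TRH-evoked signalling in HEK293 cells carrying TRHR. Test compounds were added 5 min ahead of a 1 nM TRH challenge.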

[3] = target: Thyrotropin-releasing hormone receptor (Homo sapiens) (UniProt P34981); test: qHTS assay to identify small molecule agonists of the thyrotropin-releasing hormone receptor (TRHR) signaling pathway (AID 1346891; calls by dose curve; also: series mostly up to about 58 µM)
Method in brief: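 HEK293 cells expressing TRHR plated 18 h at 37 C/5% CO2, calcium dye-loaded 2 h at 37 C, then compound added (agonist mode); kinetic calcium fluorescence read 3 min at 1 s intervals; 15 concentrations in triplicate.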

[4] = Human pregnane X receptor (PXR) small molecule agonists, qHTS cell viability counter screen (AID 1346977); also: nearly all actives have a fitted effect of over 50% in size
Method in brief: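 PXR-Luc HepG2 cells (2,000/well, 5% charcoal-stripped FBS) preincubated 5 hr, then exposed to compounds 24 hr at 37 C. Viability read in the same wells by CellTiter-Fluor fluorescence, reagent added at 23 hr, 1 hr incubation.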

[5] = Caspase-3/7 induction in HepG2 cells by small molecules, qHTS assay (AID 1346978); also: nearly all actives have a fitted effect of over 15% in size
Method in brief: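 Wild-type HepG2 cells, 2,000/well, settled 5 hr at 37 C and 5% CO2, then compound-treated for 17 hr; caspase-3/7 activity read by luminescent Caspase-Glo 3/7 after 30 min at room temperature.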

[6] = Caspase-3/7 induction in CHO-K1 cells by small molecules, qHTS cell viability counter screen (AID 1346979); also: nearly all actives have a fitted effect of over 35% in size
Method in brief: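 Wild-type CHO-K1 cells (1,500/well) treated with compound after 5 h plating; after 16 h at 37C, viability read as CellTiter-Fluor fluorescence following 1 h reagent incubation, in the same wells as the caspase read.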

[7] = Caspase-3/7 induction in CHO-K1 cells by small molecules, qHTS assay (AID 1346980); also: nearly all actives have a fitted effect of over 15% in size
Method in brief: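 Wild-type CHO-K1 cells exposed to compounds for 17hr at 37 C, 5% CO2. Caspase-3/7 activity then measured by Caspase-Glo 3/7 luminescence after 30min at room temperature.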

[8] = Caspase-3/7 induction in HepG2 cells by small molecules, qHTS cell viability counter screen (AID 1346981); also: series mostly up to about 92 µM; nearly all actives have a fitted effect of over 30% in size
Method in brief: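 HepG2, WT, 2,000 cells/well; 5 hr pre-incubation 37 C/5% CO2; compound pin-transferred from DMSO; 16 hr exposure; CellTiter-Fluor, 1 hr; fluorescence read.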

[9] = target: Cytochrome P450 2C19 (Homo sapiens) (UniProt P33261); test: Cytochrome P450 Family 2 Subfamily C Member 19 (CYP2C19) small molecule antagonists: luciferase reporter qHTS assay (AID 1671197); also: nearly all actives have a fitted effect of over 65% in size; also: potency is read from the fitted curve at half-maximal effect; as to activity change, negative = inhibition: series mostly up to about 120 µM
Sequence of Cytochrome P450 2C19 (Homo sapiens) (P33261 whole entry, looked up): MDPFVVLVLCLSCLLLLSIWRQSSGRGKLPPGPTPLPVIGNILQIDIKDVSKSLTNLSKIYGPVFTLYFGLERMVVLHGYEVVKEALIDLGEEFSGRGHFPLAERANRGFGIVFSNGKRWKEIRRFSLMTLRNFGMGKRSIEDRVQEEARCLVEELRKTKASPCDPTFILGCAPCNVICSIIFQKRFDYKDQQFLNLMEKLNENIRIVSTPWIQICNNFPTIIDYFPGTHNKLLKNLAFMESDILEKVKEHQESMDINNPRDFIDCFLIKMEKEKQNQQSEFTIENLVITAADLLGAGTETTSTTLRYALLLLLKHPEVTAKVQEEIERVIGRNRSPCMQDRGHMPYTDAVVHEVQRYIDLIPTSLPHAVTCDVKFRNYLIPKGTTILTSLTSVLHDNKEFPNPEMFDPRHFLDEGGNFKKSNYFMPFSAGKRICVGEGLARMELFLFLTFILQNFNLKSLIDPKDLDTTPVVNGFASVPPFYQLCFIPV
Method in brief: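 First, compounds are pinned into enzyme-substrate mix and held 10 min at room temperature. Second, NADPH regeneration solution is added and plates incubate 1 h at 37C. Third, detection reagent is added and luminescence read after 20 min.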

[10] = target: Cytochrome P450 2C9 (Homo sapiens) (UniProt P11712); test: Cytochrome P450 Family 2 Subfamily C Member 9 (CYP2C9) small molecule antagonists: luciferase reporter qHTS assay (AID 1671198); also: nearly all actives have a fitted effect of over 50% in size; also: potency is read from the fitted curve at half-maximal effect; as to activity change, negative = inhibition: series mostly up to about 120 µM
Sequence of Cytochrome P450 2C9 (Homo sapiens) (P11712 whole entry, looked up): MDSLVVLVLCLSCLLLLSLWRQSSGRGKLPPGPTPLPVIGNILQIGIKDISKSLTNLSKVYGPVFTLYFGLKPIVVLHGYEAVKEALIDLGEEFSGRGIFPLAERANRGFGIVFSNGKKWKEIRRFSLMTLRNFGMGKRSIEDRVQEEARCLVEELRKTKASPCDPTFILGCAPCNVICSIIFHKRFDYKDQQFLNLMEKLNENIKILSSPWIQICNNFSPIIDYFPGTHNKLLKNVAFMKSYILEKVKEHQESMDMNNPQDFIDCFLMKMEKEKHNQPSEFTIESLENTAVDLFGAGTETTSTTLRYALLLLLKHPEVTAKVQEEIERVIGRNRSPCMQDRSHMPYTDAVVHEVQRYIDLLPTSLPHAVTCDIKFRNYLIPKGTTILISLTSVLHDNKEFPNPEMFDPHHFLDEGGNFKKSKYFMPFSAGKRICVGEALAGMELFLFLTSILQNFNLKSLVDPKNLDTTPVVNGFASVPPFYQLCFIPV
Method in brief: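 P450-Glo proluciferin substrate with CYP2C9 enzyme; 10 min RT preincubation, then NADPH regeneration 1 h at 37C; luciferin detection reagent 20 min RT, luminescence in relative luminescence units.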

[11] = target: Cytochrome P450 1A2 (Homo sapiens) (UniProt P05177); test: Cytochrome P450 Family 1 Subfamily A Member 2 (CYP1A2) small molecule antagonists: luciferase reporter qHTS assay (AID 1671199); also: nearly all actives have a fitted effect of over 50% in size; also: potency is read from the fitted curve at half-maximal effect; as to activity change, negative = inhibition: series mostly up to about 120 µM
Sequence of Cytochrome P450 1A2 (Homo sapiens) (P05177 whole entry, looked up): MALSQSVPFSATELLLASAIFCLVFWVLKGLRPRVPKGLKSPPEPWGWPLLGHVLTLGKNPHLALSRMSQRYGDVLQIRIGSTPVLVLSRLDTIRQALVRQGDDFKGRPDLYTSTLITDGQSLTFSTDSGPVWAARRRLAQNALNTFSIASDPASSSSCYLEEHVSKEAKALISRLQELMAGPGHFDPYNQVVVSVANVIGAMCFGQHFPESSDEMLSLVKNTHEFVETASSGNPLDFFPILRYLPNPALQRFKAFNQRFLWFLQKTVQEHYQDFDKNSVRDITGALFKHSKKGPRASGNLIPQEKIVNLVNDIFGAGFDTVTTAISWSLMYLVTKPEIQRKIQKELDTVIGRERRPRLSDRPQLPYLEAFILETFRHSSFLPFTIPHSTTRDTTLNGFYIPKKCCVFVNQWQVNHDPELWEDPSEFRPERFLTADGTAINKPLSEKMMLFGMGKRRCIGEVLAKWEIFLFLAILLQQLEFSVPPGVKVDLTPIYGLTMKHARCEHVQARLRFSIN
Method in brief: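 P450-Glo CYP1A2, 1536-well qHTS: enzyme/proluciferin substrate + cpd (DMSO), 10 min RT; NADPH regen, 1 h RT; detection reagent, 20 min; luminescence, RLU.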

[12] = target: Voltage-gated inwardly rectifying potassium channel KCNH2 (Homo sapiens) (UniProt Q12809); test: Human Ether-a-go-go-Related Gene (hERG) channel small molecule antagonists: fluorescence cell-based qHTS assay (AID 1671200);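 also: hERG-expressing U2OS cells given a thallium stimulus after FluxOR II dye loading; series mostly up to about 77 µM; nearly all actives have a fitted effect of over 50% in size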
Sequence of Voltage-gated inwardly rectifying potassium channel KCNH2 (Homo sapiens) (Q12809 whole entry, looked up): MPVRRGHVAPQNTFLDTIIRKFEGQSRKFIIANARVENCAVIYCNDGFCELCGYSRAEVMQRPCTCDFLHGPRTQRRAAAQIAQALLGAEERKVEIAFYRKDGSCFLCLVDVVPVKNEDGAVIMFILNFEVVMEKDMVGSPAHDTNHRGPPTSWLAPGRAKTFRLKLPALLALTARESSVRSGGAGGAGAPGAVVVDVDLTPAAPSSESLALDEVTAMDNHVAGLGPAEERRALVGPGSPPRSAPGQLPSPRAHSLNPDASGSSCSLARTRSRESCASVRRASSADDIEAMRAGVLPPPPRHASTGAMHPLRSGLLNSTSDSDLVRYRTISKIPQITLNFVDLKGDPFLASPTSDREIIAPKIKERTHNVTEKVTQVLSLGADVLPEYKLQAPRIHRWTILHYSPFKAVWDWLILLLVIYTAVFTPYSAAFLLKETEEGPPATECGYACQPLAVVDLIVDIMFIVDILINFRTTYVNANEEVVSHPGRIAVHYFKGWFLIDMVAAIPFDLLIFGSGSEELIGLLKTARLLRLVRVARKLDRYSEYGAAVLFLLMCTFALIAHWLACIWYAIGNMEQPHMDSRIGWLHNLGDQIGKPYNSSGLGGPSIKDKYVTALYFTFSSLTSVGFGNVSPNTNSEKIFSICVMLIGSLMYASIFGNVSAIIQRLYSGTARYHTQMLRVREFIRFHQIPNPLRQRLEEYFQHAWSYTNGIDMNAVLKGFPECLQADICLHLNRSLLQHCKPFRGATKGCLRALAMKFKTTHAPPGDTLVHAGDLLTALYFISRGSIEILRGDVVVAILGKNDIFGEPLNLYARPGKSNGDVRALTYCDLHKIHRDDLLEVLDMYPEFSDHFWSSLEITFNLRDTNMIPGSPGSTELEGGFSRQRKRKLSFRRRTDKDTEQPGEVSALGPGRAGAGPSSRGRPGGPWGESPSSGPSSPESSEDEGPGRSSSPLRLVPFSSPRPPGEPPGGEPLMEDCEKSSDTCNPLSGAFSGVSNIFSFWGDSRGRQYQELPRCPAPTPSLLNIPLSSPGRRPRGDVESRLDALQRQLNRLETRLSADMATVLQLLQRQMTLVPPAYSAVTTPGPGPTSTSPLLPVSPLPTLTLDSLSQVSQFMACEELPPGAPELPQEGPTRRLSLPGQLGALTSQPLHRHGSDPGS
Method in brief: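 hERG-U2OS cells plated overnight at 37 C, loaded with FluxOR II dye 1 h at RT in dark; after 10 min, thallium stimulus added. Fluorescence (480/540 nm) read kinetically for 2 min at 1 s intervals.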

[13] = target: Cytochrome P450 3A4 (Homo sapiens) (UniProt P08684); test: Cytochrome P450 Family 3 Subfamily A Member 4 (CYP3A4) small molecule antagonists: luciferase reporter qHTS assay (AID 1671201)
Sequence of Cytochrome P450 3A4 (Homo sapiens) (P08684 whole entry, looked up): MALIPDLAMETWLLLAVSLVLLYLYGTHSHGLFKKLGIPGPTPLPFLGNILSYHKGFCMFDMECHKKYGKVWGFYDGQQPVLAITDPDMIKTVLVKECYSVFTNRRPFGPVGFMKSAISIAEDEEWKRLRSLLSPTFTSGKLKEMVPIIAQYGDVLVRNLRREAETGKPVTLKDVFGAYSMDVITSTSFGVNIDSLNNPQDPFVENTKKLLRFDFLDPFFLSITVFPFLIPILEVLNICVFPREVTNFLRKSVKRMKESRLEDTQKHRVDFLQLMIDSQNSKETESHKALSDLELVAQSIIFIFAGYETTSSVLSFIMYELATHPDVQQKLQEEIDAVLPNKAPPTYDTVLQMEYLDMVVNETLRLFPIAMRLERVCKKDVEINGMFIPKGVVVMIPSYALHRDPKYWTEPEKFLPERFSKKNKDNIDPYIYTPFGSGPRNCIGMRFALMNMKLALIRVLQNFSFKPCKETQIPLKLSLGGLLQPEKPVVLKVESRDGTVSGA
Method in brief: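 P450-Glo CYP3A4 luminescent assay: compounds preincubated 10 min at room temperature with enzyme and proluciferin substrate, NADPH regeneration added, 1 h room-temperature reaction, stopped with luciferin detection reagent; luminescence read after 20 min. Ketoconazole positive control.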

[14] = target: Nuclear receptor subfamily 1 group I member 2 (Homo sapiens) (UniProt O75469); test: Human pregnane X receptor (PXR) small molecule agonists, qHTS assay (AID 1346982); also: nearly all actives have a fitted effect of over 35% in size
Sequence of Nuclear receptor subfamily 1 group I member 2 (Homo sapiens) (O75469 whole entry, looked up): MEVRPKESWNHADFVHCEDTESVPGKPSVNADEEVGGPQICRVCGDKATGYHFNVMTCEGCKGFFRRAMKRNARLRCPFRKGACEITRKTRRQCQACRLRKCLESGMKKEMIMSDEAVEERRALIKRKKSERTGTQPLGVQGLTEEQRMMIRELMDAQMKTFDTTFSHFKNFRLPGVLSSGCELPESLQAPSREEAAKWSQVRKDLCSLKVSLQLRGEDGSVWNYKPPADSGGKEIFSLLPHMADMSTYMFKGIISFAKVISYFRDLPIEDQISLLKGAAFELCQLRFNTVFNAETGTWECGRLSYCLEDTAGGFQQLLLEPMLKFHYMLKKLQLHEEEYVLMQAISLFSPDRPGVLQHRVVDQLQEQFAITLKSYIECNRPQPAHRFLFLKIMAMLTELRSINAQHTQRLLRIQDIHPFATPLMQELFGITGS
Method in brief: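 Luciferase signal from ONE-Glo (30 min, room temperature) measured activation of hPXR-driven CYP3A4 reporter expression in PXR-Luc HepG2 cells treated with compounds for 24 hr at 37 C.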

[15] = target: Cytochrome P450 2D6 (Homo sapiens) (UniProt P10635); test: Cytochrome P450 Family 2 Subfamily D Member 6 (CYP2D6) small molecule antagonists: luciferase reporter qHTS assay (AID 1671196)
Sequence of Cytochrome P450 2D6 (Homo sapiens) (P10635 whole entry, looked up): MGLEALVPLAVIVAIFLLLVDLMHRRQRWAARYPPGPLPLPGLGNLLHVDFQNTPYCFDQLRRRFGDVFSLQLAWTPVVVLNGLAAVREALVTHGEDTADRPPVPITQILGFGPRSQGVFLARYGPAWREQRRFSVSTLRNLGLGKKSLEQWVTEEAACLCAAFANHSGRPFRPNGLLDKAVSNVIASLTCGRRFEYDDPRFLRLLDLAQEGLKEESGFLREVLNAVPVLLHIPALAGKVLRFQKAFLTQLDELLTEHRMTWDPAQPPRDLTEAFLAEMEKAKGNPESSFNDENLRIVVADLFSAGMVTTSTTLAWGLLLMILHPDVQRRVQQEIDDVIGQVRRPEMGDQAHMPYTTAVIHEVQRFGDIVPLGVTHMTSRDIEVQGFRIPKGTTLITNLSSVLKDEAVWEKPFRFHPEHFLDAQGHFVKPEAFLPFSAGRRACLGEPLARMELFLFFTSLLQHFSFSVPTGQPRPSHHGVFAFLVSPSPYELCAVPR
Method in brief: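 Read-out is luminescence from luciferin formed by CYP2D6 turnover of a proluciferin substrate, recorded as relative luminescence units. Reactions ran 1 h at room temperature after NADPH regeneration solution was added.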

With `CC(=O)CC(=O)OC(C)(C)C` the outcome [1] was “inactive”, the outcome [2] was “inactive” and the outcome [3] was “inactive”. For the same compound, the outcome [4] was “inactive”, the outcome [5] was “inactive” and the Potency [6] was “inactive”. The outcome [7] was “inactive”, the outcome [8] was “inactive” and the Potency [9] was “inactive”. For the same compound, the Potency [10] was “inactive”, the Potency [11] was “inactive” and the Potency [12] was “inactive”. The Potency [13] was “inactive”.

In the case of `CC(Oc1cc(Cl)ccc1Cl)C(=O)O` (stereo unspecified), the outcome [1] is reported as “inactive”, the outcome [2] is reported as “inactive” and the outcome [3] is reported as “inactive”. The outcome [4] was “inactive”, the outcome [5] was “inactive” and the Potency [6] was “inactive”. For the same compound, the outcome [7] was “inactive”, the Potency [14] was “inactive” and the Potency [10] was 71 µM (active). For the same compound, the Potency [11] was “inactive” and the Potency [12] was “inactive”.

In the case of `Fc1ccccc1`, the outcome [1] is reported as “inactive”, the outcome [2] is reported as “inactive” and the outcome [3] is reported as “inactive”. The outcome [4] was “inactive”, the outcome [5] was “inactive” and the Potency [6] was “inactive”. For the same compound, the outcome [8] was “inactive”, the Potency [14] was “inactive” and the Potency [15] was “inactive”. The Potency [9] was “inactive”, the Potency [10] was “inactive” and the Potency [11] was “inactive”. The Potency [12] was “inactive” and the Potency [13] was “inactive”.

In the case of `CCCCOC(=O)C(C)O` (stereo unspecified), the outcome [1] is reported as “inactive”, the outcome [2] is reported as “inactive” and the outcome [3] is reported as “inactive”. For the same compound, the outcome [4] was “inactive”, the outcome [5] was “inactive” and the Potency [6] was “inactive”. For the same compound, the outcome [8] was “inactive”, the Potency [14] was “inactive” and the Potency [10] was “inactive”. For the same compound, the Potency [11] was “inactive”, the Potency [12] was “inactive” and the Potency [13] was “inactive”.

Work on `O=C1c2ccccc2C(=O)c2cc(Cl)ccc21` yielded an activation [1] of 1.62% [at 6.97 µM], an activity, negative = inhibition [2] of -0.75% [at 4.65 µM] and an activation [3] of 0.0495% [at 5.23 µM]. It also gave an activity change, negative = cytotoxicity [4] of -0.0384% [at 8.39 µM], an activity change, negative = cytotoxicity [6] of 9.78% [at 8.39 µM] and a caspase-3/7 activation [7] of -0.328% [at 8.39 µM]. For the same compound, the activity change, negative = cytotoxicity [8] was 3.18% [at 8.39 µM], the activation [14] was 8.25% [at 8.39 µM] and the activity change, negative = inhibition [15] was -1.33% [at 10.5 µM]. The activity change, negative = inhibition [9] was -15.8% [at 10.5 µM], the activity change, negative = inhibition [10] was -13.1% [at 10.5 µM] and the Potency [11] was 0.138 µM (active). It also gave an activity change, negative = inhibition [12] of -0.029% [at 6.97 µM] and an activity change, negative = inhibition [13] of 5.17% [at 10.5 µM].

In the case of `CC(C)Nc1ccccc1`, the outcome [1] is reported as “inactive”, the outcome [2] is reported as “inactive” and the outcome [3] is reported as “inactive”. The outcome [4] was “inactive”, the outcome [5] was “inactive” and the Potency [6] was “inactive”. The outcome [8] was “inactive”, the Potency [14] was “inactive” and the Potency [15] was “inactive”. The Potency [9] was “inactive”, the Potency [10] was “inactive” and the Potency [12] was “inactive”. The Potency [13] was “inactive”.

For `NCCOCCN`, the outcome [1] was “inactive”, the outcome [2] was “inactive” and the outcome [3] was “inactive”. For the same compound, the outcome [4] was “inactive”, the outcome [5] was “inactive” and the Potency [6] was “inactive”. The outcome [8] was “inactive”, the Potency [14] was “inactive” and the Potency [9] was 71 µM (active). The Potency [10] was “inactive”, the Potency [11] was 17.8 µM (active) and the Potency [12] was “inactive”. For the same compound, the Potency [13] was “inactive”.

With `CC(C)COC(=O)c1ccccc1` the outcome [1] was “inactive”, the outcome [2] was “inactive” and the outcome [3] was “inactive”. The outcome [4] was “inactive”, the outcome [5] was “inactive” and the Potency [6] was “inactive”. For the same compound, the outcome [8] was “inactive”, the Potency [14] was “inactive” and the Potency [10] was “inactive”. The Potency [12] was “inactive” and the Potency [13] was “inactive”.
